PD-1 reversal: activators reversing PD-1 mediated T-cell inhibition | 29,000 tested, under 10 active | primary human CD4 T cells, PD-L1 beads, CellTiter-Glo 96 h | activation, % (concentration not given with the values); call rule not given here
NOMO-1 viab: STK33 inhibitor candidate reducing NOMO-1 cell viability; NOMO-1 AML viability, CellTiter-Glo luminescence, 72 h; inhibition, % (test concentration not listed); 7.5% of 37,000 active; in the data active = inhibition above about 80%; inconclusive = no clear call, values can overlap the other calls
ROS inducer: raises reactive oxygen species in U2OS cancer cells | U2OS ROS induction, H2DCF-DA fluorescence | ROS induction (% of piperlongumine), % at 10 µM | 2% of 46,000 active | AID 624156; in the data active = ROS induction above about 79%, passing the limit was not always enough; inconclusive = no clear call, values can overlap the other calls
Of the large screens only hits and unclear results are named; the others gave an inactive call. Only a selection was taken, and hits are over-represented in it overall.

Cc1onc(-c2c(Cl)cccc2Cl)c1C(=O)OC1=CC(=O)CC(C)(C)C1	none (no result: PD-1 reversal, NOMO-1 viab)
C[C@H](CO)N1C[C@H](C)[C@H](CN(C)Cc2ccc(Cl)c(Cl)c2)Oc2ccc(NS(C)(=O)=O)cc2CC1=O	none (no result: PD-1 reversal)
Cc1ccc(S(=O)(=O)N(C)C[C@@H]2Oc3ccc(NC(=O)NC4CCCCC4)cc3CC(=O)N([C@H](C)CO)C[C@@H]2C)cc1	NOMO-1 viab 124 (no result: PD-1 reversal)
COc1ccc(NC(=O)Nc2ccc3c(c2)CC(=O)N([C@@H](C)CO)C[C@H](C)[C@@H](CN(C)Cc2ccc(C(F)(F)F)cc2)O3)cc1	none (no result: PD-1 reversal)
Cc1ccc2sc(-c3ccc(N4C(=O)C5CC=CCC5C4=O)cc3)nc2c1 (centres undefined)	none (no result: PD-1 reversal, NOMO-1 viab)
CSc1ccc(CCNC(=O)c2ccc3snnc3c2)cc1	none (no result: PD-1 reversal, NOMO-1 viab)
Cc1ccc(S(=O)(=O)Nc2ccc3c(c2)CC(=O)N([C@H](C)CO)C[C@@H](C)[C@H](CN(C)Cc2ccc(Cl)c(Cl)c2)O3)cc1	none
CCOc1ccccc1C(=O)Oc1c(S(=O)(=O)c2ccc(C)cc2)c(C)nn1-c1ccccc1	NOMO-1 viab 103 (no result: PD-1 reversal, ROS inducer)
Cc1ccccc1-c1nc2cc(NC(=O)COc3ccc(Cl)cc3)ccc2o1	none (no result: PD-1 reversal, ROS inducer)
COC(=O)c1cccc2oc3cc(CO)cc(O)c3c(=O)c12	none
C[C@@H]1CN([C@@H](C)CO)C(=O)c2cc(NC(=O)CCC(F)(F)F)ccc2O[C@H]1CN(C)Cc1ccc(Cl)c(Cl)c1	none
C[C@@H]1CN([C@@H](C)CO)C(=O)Cc2cc(NC(=O)Cc3ccccc3)ccc2O[C@@H]1CN(C)Cc1ccc(Cl)c(Cl)c1	NOMO-1 viab 108
C[C@@H]1CN([C@H](C)CO)C(=O)c2cccc(NC(=O)C3CCCCC3)c2O[C@@H]1CN(C)Cc1ccc(C(=O)O)cc1	none
O=C(CN(Cc1ccc(Br)cc1)S(=O)(=O)c1ccccc1)Nc1ccccc1	none (no result: PD-1 reversal, NOMO-1 viab)
O=C(Nc1ccc(N2CCOCC2)cc1)c1cnc2ccccc2n1	none (no result: PD-1 reversal, NOMO-1 viab)
O=C(COc1ccccc1Br)N1CCCCC1	none (no result: PD-1 reversal, NOMO-1 viab)
O=C1O[C@@H](c2ccccc2)[C@@H](c2ccccc2)N2[C@@H](c3ccccc3OCCO)[C@]3(C(=O)Nc4ccc(C#CCCO)cc43)[C@@H](C(=O)N3CCN(c4ncccn4)CC3)[C@H]12	ROS inducer 94 (no result: PD-1 reversal, NOMO-1 viab)
Cc1ccc(S(=O)(=O)N(C)C[C@@H]2Oc3ccc(NC(=O)NC4CCCCC4)cc3CC(=O)N([C@@H](C)CO)C[C@@H]2C)cc1	NOMO-1 viab 116
C[C@@H]1O[C@@H](O[C@H]2[C@H](O[C@H]3[C@H](O[C@H]4CC[C@@]5(C)C(CC[C@]6(C)C5CC=C5[C@@H]7CC(C)(C)C[C@@H](O)[C@]7(C)CC[C@]56C)[C@@]4(C)CO)O[C@H](C(=O)O)[C@@H](O)[C@@H]3O)OC[C@H](O)[C@@H]2O)[C@H](O)[C@H](O)[C@H]1O (some centres undefined)	none
COC(CNc1ncnc2c1c(-c1ccccc1)cn2-c1ccc(C)cc1)OC	none (no result: PD-1 reversal, NOMO-1 viab)
C=C1CC[C@@H](O)[C@]2(C)C[C@H]3OC(=O)C(=C)[C@H]3CC12 (some centres undefined)	NOMO-1 viab 104
C[C@@H]1CN([C@@H](C)CO)C(=O)c2cccc(NC(=O)CCCCCC(=O)Nc3ccccc3N)c2O[C@@H]1CN(C)S(=O)(=O)c1ccccc1	NOMO-1 viab 104.3
C[C@H]1CN([C@@H](C)CO)C(=O)Cc2cc(NS(=O)(=O)c3ccc(F)cc3)ccc2O[C@@H]1CN(C)Cc1ccc(Oc2ccccc2)cc1	NOMO-1 viab 96
CCOC(=O)C(C)Sc1ncnc2nc[nH]c12 (centres undefined)	none (no result: PD-1 reversal, NOMO-1 viab)
C[C@@H]1CN([C@@H](C)CO)C(=O)c2cc(NC(=O)CCN3CCOCC3)ccc2O[C@H]1CN(C)Cc1ccc(C(=O)Nc2ccccc2N)cc1	none (no result: PD-1 reversal, NOMO-1 viab)
C=CCN(CC=C)c1nc(-c2ccccc2)nc2ccccc12	none (no result: PD-1 reversal, NOMO-1 viab)
COc1ccc(NC(=O)c2ccco2)cc1NC(=O)COc1cc(C)c(Cl)c(C)c1	NOMO-1 viab 96
O=C(CSC(=S)N1CCCCC1)N1c2ccccc2CCc2ccccc21	none (no result: PD-1 reversal, NOMO-1 viab)
Cc1cc(Oc2ccccc2)nc(Oc2ccc(OCCOc3ccc(Br)cc3)nn2)n1	none (no result: PD-1 reversal, NOMO-1 viab)
C[C@H]1CN([C@@H](C)CO)C(=O)Cc2cc(NC(=O)Nc3cccc4ccccc34)ccc2O[C@@H]1CN(C)Cc1ccc(Cl)c(Cl)c1	NOMO-1 viab 108.3
COc1ccc(S(=O)(=O)NCc2csc(-c3ccccc3)n2)cc1OC	none (no result: PD-1 reversal, NOMO-1 viab)
C[C@@H]1CN([C@@H](C)CO)C(=O)c2cccc(NC(=O)C3CC3)c2O[C@@H]1CN(C)Cc1ccc(C(=O)Nc2ccccc2N)cc1	NOMO-1 viab 128
CCCCc1cc(=O)oc2cc3oc4c(c3cc12)CCCC4	none (no result: PD-1 reversal, NOMO-1 viab)
Cc1cc(C)n(-c2ccc(Cl)c(C(=O)OCc3ccccc3)c2)n1	none (no result: PD-1 reversal, NOMO-1 viab)
C[C@@H]1CN([C@H](C)CO)C(=O)Cc2cc(NC(=O)CCN3CCOCC3)ccc2O[C@H]1CN(C)Cc1ccc(C(=O)Nc2ccccc2N)cc1	none
CCN(CC)C(=O)Cn1cc(SCC(=O)N2CCCCC2)c2ccccc21	none (no result: PD-1 reversal, NOMO-1 viab)
C[C@@H]1CN([C@H](C)CO)C(=O)c2cc(NC(=O)Nc3cccc4ccccc34)ccc2O[C@@H]1CN(C)C(=O)Nc1ccccc1	ROS inducer 84
C[C@@H]1CN([C@H](C)CO)C(=O)c2cc(N(C)C)ccc2O[C@H]1CN(C)Cc1ccc(-c2ccccc2)cc1	none
Cc1ccc(S(=O)(=O)N(C)C[C@@H]2Oc3c(NC(=O)c4ccc(-c5nccs5)cc4)cccc3C(=O)N([C@H](C)CO)C[C@@H]2C)cc1	NOMO-1 viab 81.5
O=S(=O)(c1ccsc1)c1ccsc1	none (no result: PD-1 reversal, NOMO-1 viab)
COC(CNC(=O)c1cc(=O)[nH]c2ccc(Br)cc12)OC	none (no result: PD-1 reversal, NOMO-1 viab)
COc1ccccc1NC(=O)/C=C\c1ccco1	NOMO-1 viab 107
Cc1ccc(S(=O)(=O)Nc2ccc3c(c2)CC(=O)N([C@@H](C)CO)C[C@H](C)[C@H](CN(C)Cc2ccc(C(F)(F)F)cc2)O3)cc1	NOMO-1 viab 112
Cc1ccc(Cn2nc(C)cc2C(=O)Nc2ccc(C)cc2)cc1	none
COc1cccc(OCCSc2nc3ccccc3s2)c1	none (no result: PD-1 reversal, NOMO-1 viab)
COc1ccc(NC(=O)Nc2ccc3c(c2)CC(=O)N([C@H](C)CO)C[C@@H](C)[C@H](CN(C)Cc2ccc(C(F)(F)F)cc2)O3)cc1	NOMO-1 viab 112.7 (no result: PD-1 reversal)
O=C(O)c1ccc(CSC2CCCCC2)cc1	none (no result: PD-1 reversal, NOMO-1 viab)
C[C@H](CO)N1C[C@H](C)[C@H](CN(C)Cc2ccc(-c3ccccc3)cc2)Oc2ccc(NC(=O)Nc3ccc(C(F)(F)F)cc3)cc2C1=O	NOMO-1 viab 92, ROS inducer inconclusive
CCN(C(=O)CSc1nc2nc(C)c(Cc3cc(C)ccc3C)c(C)n2n1)c1cccc(C)c1	none (no result: PD-1 reversal, NOMO-1 viab)
CC(=O)N1c2ccccc2NC2=C(C(=O)CCC2)C1c1ccc(Cl)cc1 (centres undefined)	none (no result: PD-1 reversal, NOMO-1 viab)
C[C@@H]1CN([C@@H](C)CO)C(=O)c2cccc(NC(=O)Nc3ccccc3)c2O[C@@H]1CN(C)Cc1ccc(-c2ccccc2)cc1	NOMO-1 viab 101.6, ROS inducer 82.4
Cc1ccc2oc(-c3ccc(C)c(NC(=O)COc4ccc(Br)cc4)c3)nc2c1	none
Cc1ccc(C(=O)Nc2sc3c(c2C(=O)NCc2ccco2)CCCC3)cc1	none (no result: PD-1 reversal, ROS inducer)
C[C@H](CO)N1C[C@H](C)[C@H](CN(C)S(=O)(=O)c2cccs2)Oc2c(NC(=O)Nc3ccc(C(F)(F)F)cc3)cccc2C1=O	NOMO-1 viab 92

Screening data from PubChem.
